# Measurements from PubChem BioAssay.
# Inconclusive results are not listed. Active and inactive are the calls of the source. Unless noted, how the calls were made is not given here.
# Assays:
# [1] = yeast TOR pathway RPL19A-GFP modulators, primary screen, cell-based, S. cerevisiae, multiplex flow cytometry (AID 1862; in the data active means percent of DMSO control GFP below about 86%;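 further: lower values mimic rapamycin by blocking the RPL19A rise seen in DMSO cells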); details: S. cerevisiae RPL19A-GFP strain, flow cytometry fluorescence, 3 h; at 10 µM; stronger effect = lower value
# [2] = modulators of CIT2-GFP expression in yeast, primary screen, S. cerevisiae, GFP fusion, multiplex flow cytometry (AID 1870;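 active means percent response above a set limit, the screen-wide mean plus 3 SD, cut at about 130% in these data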;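 further: barcoded CIT2-GFP strain pooled with four other GFP strains with rapamycin as positive control; median GFP fluorescence per well over plate mean of DMSO wells so 100% = DMSO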); details: 3 h, at 10 µM, stronger effect = higher value
# [3] = modulators of LAP4-GFP expression in yeast, primary screen, S. cerevisiae, multiplex flow cytometry (AID 1873;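 active means GFP signal, as percent of the solvent control, above the screen mean plus 3 SD, about 149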); details: 3 h, at 10 µM, stronger effect = higher value
# [4] = inhibitors of CD8+ T cell-vesicle binding, pilot screen, LFA-1/ICAM-1 modulator project, MLPCN validation set, flow cytometry (AID 2523;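 active means response below a set limit, under 55% cells CD8-positive and vesicle-bound, and CD8 cells' 90th-percentile brightness under 279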;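 on vesicle binding response: mean PE anti-B7-1 fluorescence of CD8+ cells relative to row control; 100% = QL9-loaded vesicles with DMSO vehicle in the same plate row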); details: 2C mouse CD8+ T cells, at 7 µM, stronger effect = lower value; double positive events: measured here: CD8+/vesicle+ event percentage
# [5] = target: Integrin beta-1 (Homo sapiens) + Integrin alpha-4 (Homo sapiens) (UniProt P13612+P05556); experiment: inhibition of HUTS-21 binding to VLA-4, pilot screen, VLA-4 allosteric modulator project, U937 cells, HUTS-21 mAb, flow cytometry, validation set (AID 2674;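 active means inhibition above 50%, about 3 SD of the validation set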;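 further: antibody binding induced by the VLA-4 ligand LDV present at three times its Kd; 0% = LDV ligand with antibody and no compound and 100% = antibody without LDV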); details: HUTS-21 LIBS mAb binding, at 6.7 µM, stronger effect = higher value
# [6] = superoxide lowering in aged yeast cells, pilot screen, validation compound set (AID 2706;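 active means superoxide response below 65% of plate, a cut near 3 SD across the whole screen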;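 further: yeast exposed to compound for one week at 30 degrees C before staining; 100% = mean of all compound wells on the same plate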); details: S. cerevisiae aging, superoxide DHE fluorescence; at 10 µM; stronger effect = lower value
# [7] = target: Beta-adrenergic receptor kinase 1 (Homo sapiens) (UniProt P25098); experiment: GRK2 binders displacing RNA aptamer, biochemical, validation, human GRK2, bead flow cytometry (AID 488806;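 active means aptamer binding inhibition above 30%, about 3 SD of noise from non-fluorescent compounds; inactive means inhibition at or below 30%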); details: bead-bound GRK2, FAM-aptamer displacement, at 10 µM, stronger effect = higher value
# Sequence of Beta-adrenergic receptor kinase 1 (Homo sapiens) (P25098 whole entry, looked up): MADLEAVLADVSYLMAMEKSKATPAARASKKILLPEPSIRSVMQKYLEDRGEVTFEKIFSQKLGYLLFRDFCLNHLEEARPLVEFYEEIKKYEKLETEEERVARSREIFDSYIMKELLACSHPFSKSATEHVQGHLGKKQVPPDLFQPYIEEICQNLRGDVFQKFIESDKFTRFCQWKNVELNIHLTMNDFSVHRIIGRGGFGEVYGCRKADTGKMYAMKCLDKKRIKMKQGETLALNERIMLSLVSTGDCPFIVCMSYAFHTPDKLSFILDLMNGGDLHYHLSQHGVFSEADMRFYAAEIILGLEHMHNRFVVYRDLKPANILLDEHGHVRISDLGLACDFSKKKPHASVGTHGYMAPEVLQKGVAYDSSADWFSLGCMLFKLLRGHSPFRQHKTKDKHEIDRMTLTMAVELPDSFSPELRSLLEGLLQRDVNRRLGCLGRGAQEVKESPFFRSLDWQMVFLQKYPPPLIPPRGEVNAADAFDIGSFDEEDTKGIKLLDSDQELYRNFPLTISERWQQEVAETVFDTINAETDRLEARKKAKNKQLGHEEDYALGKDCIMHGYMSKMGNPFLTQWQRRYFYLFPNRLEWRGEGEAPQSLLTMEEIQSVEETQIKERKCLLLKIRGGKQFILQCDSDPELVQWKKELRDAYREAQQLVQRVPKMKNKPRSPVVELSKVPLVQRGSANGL
# [8] = target: AP-2 complex subunit beta (Homo sapiens) (UniProt P63010); experiment: inhibitors of arrestin peptide binding to AP2, pilot screen, biochemical, validation set, GST-AP2 beads, flow cytometry (AID 504541;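 active means inhibition above 54%, about 3 SD of non-fluorescent compounds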;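 further: AP2 carries R879A mutation and is captured from E. coli lysate; bead-bound FITC arrestin peptide fluorescence measuring arrestin peptide binding to AP2; 0% = DMSO wells and 100% = excess unlabeled arrestin peptide control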); details: FITC arrestin peptide, at 10 µM, stronger effect = higher value
# Sequence of AP-2 complex subunit beta (Homo sapiens) (P63010 whole entry, looked up, one chain of several): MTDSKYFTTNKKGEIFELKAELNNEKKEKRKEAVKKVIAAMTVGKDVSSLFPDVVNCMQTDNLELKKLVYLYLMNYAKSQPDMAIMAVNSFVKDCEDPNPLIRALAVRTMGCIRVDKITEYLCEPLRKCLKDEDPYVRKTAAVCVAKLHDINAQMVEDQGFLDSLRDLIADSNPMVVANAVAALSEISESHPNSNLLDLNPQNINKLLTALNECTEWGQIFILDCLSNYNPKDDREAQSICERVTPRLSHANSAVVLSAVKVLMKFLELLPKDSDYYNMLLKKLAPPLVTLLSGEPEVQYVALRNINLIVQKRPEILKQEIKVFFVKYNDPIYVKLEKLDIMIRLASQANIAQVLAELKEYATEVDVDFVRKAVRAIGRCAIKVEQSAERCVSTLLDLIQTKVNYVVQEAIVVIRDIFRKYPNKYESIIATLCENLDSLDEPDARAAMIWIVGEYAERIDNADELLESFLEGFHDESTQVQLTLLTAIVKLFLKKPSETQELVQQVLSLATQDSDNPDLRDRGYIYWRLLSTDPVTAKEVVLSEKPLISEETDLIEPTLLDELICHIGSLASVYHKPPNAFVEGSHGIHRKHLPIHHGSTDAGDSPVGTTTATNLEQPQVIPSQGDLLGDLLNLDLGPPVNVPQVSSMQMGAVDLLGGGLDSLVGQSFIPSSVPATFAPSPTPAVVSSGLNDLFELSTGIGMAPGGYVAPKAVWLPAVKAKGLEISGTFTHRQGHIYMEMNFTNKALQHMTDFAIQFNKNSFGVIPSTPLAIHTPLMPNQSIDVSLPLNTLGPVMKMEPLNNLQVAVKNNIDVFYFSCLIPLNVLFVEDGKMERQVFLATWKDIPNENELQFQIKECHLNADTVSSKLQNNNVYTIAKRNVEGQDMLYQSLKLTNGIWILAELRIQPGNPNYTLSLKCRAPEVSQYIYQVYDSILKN
# [9] = yeast V-ATPase proton transport modulators, S. cerevisiae, pHLuorin, HTS validation (AID 504600; in the data active means response above about 15%;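 further: plate controls were DMSO for no effect and reference compound for full effect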); details: S. cerevisiae pHLuorin cytosolic pH, at 10 µM, stronger effect = higher value
# [10] = tested on: anti-desmoglein-3 scFv antibody binding to human DSG3; experiment: inhibitors of anti-DSG3 scFv binding to DSG3, pilot screen, biochemical, validation compound set, bead-based, flow cytometry (AID 588368;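 active means binding below the plate cutoff, the plate median minus 3 SD, with a reading above zero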;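 further: signal is the median channel fluorescence of bead-bound GFP antibody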); details: Protein G beads, DSG3-Fc, scFv-GFP binding, at 10 µM, stronger effect = lower value
# [11] = tested on: Botulinum neurotoxin type F light chain protease (Clostridium botulinum); experiment: Botulinum neurotoxin type F light chain protease inhibition, multiplex microsphere flow cytometry, validation set (AID 588459); details: multiplex microsphere protease substrate cleavage assay, at 10 µM, stronger effect = higher value
# [12] = target: Botulinum neurotoxin type A (Clostridium botulinum) (UniProt P0DPI0); experiment: BoNT/A light chain protease inhibitors, biochemical, multiplex microsphere flow cytometry, validation set (AID 588460); details: at 10 µM, stronger effect = higher value
# Sequence of Botulinum neurotoxin type A (Clostridium botulinum) (P0DPI0 whole entry, looked up): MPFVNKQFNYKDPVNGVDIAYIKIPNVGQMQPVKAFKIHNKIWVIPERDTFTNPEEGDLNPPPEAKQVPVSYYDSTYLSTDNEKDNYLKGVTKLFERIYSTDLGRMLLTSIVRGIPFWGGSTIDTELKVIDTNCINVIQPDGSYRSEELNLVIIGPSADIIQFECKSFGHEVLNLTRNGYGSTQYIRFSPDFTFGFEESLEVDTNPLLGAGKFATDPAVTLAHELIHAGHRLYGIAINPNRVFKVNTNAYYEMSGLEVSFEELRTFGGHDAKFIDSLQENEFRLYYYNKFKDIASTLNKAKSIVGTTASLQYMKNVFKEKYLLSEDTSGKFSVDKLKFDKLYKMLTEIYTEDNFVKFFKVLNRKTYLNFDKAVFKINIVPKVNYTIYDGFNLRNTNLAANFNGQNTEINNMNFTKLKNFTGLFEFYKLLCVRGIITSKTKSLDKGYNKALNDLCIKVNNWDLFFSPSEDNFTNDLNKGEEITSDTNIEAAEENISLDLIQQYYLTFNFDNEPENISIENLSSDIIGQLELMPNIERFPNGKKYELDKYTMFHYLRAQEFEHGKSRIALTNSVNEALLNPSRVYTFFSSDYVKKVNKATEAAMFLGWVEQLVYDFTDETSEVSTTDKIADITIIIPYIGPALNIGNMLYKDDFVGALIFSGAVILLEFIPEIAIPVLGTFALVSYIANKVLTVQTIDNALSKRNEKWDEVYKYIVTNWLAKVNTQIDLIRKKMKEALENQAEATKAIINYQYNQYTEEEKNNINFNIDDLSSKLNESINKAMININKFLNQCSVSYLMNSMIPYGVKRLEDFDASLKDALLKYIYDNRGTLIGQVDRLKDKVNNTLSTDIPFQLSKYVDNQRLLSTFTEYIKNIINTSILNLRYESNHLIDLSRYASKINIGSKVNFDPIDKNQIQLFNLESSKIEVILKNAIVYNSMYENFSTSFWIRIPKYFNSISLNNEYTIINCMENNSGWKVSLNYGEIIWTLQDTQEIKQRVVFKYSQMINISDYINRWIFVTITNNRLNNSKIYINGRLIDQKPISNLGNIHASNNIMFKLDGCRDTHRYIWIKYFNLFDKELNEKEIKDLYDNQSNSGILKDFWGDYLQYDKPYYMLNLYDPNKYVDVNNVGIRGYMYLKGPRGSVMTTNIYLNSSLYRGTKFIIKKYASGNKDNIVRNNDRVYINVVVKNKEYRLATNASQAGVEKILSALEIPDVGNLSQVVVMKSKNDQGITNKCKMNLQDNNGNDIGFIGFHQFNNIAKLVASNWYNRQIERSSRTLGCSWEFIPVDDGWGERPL
# [13] = target: Lethal factor (Bacillus anthracis) (UniProt P15917); experiment: Lethal factor protease inhibitors, Bacillus anthracis, multiplex microsphere cleavage assay, validation set (AID 588461); details: flow cytometry, at 10 µM, stronger effect = higher value
# Sequence of Lethal factor (Bacillus anthracis) (P15917 whole entry, looked up): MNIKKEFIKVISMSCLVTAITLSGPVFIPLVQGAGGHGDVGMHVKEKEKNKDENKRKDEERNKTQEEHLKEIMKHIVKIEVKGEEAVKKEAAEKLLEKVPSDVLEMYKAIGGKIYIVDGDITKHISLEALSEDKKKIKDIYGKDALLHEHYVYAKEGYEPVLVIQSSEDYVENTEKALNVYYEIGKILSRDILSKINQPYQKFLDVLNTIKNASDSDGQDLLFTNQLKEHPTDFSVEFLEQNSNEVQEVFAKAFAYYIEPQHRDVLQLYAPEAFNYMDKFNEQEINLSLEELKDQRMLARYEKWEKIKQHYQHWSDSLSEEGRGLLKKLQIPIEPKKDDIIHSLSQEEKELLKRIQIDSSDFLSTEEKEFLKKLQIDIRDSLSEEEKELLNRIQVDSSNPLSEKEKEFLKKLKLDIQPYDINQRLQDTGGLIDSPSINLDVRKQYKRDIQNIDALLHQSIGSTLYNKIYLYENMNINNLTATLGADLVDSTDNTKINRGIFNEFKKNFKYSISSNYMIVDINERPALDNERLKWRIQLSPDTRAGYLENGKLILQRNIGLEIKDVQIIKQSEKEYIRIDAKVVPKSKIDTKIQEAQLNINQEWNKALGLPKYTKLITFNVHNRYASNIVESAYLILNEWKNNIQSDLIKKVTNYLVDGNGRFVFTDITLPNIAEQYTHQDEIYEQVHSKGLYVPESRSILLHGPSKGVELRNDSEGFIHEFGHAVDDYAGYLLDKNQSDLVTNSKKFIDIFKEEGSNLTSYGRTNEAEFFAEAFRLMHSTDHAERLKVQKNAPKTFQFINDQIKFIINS
# [14] = inhibitors of fungal efflux pumps CDR1, CDR2, MDR1, pilot screen, validation compound set, multiplex, phenotypic (AID 588506;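 active means efflux inhibition above 0.42, the validation set average plus 4 SD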;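 further: Nile Red retained in cells so higher fluorescence means more efflux inhibition; 0 = negative control wells and 1 = enniatin B 25 µM full block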); details: S. cerevisiae pump-expressing triplex, Nile Red efflux flow cytometry; at 10 µM; stronger effect = higher value
# [15] = target: ATP-binding cassette sub-family B member 6 (Homo sapiens) (UniProt Q9NP58); experiment: ABCB6 transporter inhibitors, pilot screen, K562-ABCB6 cells, flow cytometry, validation set (AID 588550;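 active means inhibition above the screen-wide mean plus 3 SD, about 51%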;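 further: 0% = DMSO wells and 100% = benzethonium chloride 70 µM positive control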); details: K562-ABCB6 porphyrin accumulation, 1 h, at 10 µM, stronger effect = higher value
# Sequence of ATP-binding cassette sub-family B member 6 (Homo sapiens) (Q9NP58 whole entry, looked up): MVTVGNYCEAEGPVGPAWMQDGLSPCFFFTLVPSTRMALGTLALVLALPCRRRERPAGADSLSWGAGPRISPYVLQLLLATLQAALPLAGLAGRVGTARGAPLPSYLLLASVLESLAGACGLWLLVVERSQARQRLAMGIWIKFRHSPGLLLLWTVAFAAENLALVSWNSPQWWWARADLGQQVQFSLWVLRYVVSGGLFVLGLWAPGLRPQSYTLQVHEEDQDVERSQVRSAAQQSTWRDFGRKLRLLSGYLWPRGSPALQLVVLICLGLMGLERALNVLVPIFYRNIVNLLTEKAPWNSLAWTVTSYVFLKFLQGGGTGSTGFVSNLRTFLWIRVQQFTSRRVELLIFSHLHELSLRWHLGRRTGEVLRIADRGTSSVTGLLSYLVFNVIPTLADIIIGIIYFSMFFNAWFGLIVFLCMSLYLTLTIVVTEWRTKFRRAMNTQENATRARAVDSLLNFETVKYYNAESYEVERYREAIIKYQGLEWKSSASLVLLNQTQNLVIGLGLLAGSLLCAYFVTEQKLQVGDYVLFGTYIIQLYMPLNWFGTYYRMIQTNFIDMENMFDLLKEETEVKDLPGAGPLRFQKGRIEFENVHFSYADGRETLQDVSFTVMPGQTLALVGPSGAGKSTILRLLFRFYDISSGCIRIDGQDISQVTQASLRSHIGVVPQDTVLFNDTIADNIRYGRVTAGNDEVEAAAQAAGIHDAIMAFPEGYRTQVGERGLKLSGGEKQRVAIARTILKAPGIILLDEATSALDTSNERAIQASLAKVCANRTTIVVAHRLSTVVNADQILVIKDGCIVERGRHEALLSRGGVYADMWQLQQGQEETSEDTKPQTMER
# [16] = promoters of myeloid differentiation in arrested cells, primary screen, cell-based, GFP/MAC1 double positive, flow cytometry, validation set (AID 588685;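 active means differentiation response of at least 50%, scaled between solvent and reference control, from cells with both markers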;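 further: compound exposure lasts four days before antibody staining and flow analysis; 0% = DMSO wells and 100% = 5 µM fulvestrant positive control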); details: ER-HoxA9 marrow cells, stronger effect = higher value
# [17] = target: Beta-2 adrenergic receptor (Homo sapiens) (UniProt P07550); experiment: beta2AR agonists driving receptor internalization, pilot screen, cell-based, FAP fluorogen, flow cytometry, validation set (AID 504459;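 active means percent response above 42, roughly 3 SD of non-fluorescent test compounds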;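 further: agonist-driven loss of surface beta2AR via internalization measured by FAP dye flow cytometry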); details: Am2.2-beta2AR cells, FAP surface receptor flow cytometry; at 10 µM; stronger effect = higher value
# Sequence of Beta-2 adrenergic receptor (Homo sapiens) (P07550 whole entry, looked up): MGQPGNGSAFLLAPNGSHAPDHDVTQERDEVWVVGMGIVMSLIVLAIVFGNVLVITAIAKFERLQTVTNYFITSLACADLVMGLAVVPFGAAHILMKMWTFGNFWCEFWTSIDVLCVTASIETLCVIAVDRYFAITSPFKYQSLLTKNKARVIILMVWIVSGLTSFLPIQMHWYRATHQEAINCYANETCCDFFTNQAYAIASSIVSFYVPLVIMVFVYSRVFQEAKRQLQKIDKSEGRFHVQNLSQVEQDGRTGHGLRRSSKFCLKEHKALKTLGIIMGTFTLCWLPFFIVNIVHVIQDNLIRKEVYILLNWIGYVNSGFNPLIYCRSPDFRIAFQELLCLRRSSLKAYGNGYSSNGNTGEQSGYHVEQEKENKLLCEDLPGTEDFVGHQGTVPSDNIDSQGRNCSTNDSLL
Structure (SMILES),percent of DMSO control GFP [1],percent response of DMSO control [2],GFP response vs DMSO [3],double positive events [4] [%],vesicle binding response [4],inhibition [5],superoxide response (% of plate) [6],aptamer binding inhibition [7],inhibition [8],response [9],binding (% of control) [10],inhibition [11],inhibition [12],inhibition [13],efflux inhibition (fraction of control) [14],inhibition [15],differentiation response [16],response [17]
Cc1ccc2c(c1)C1CN(C)CCC1N2C(=O)Nc1cccc(Cl)c1 (configuration not stated),99.5% (inactive),109% (inactive),95.4% (inactive),56.9,242% (inactive),30.5% (inactive),93.4% (inactive),-3% (inactive),27.7% (inactive),-6.89% (inactive),102% (inactive),-0.9% (inactive),-0.1% (inactive),0% (inactive),-0.09 (inactive),4% (inactive),-18% (inactive),
O=c1[nH]c2ccccc2n1CCCN1CCC(n2c(=O)[nH]c3cc(Cl)ccc32)CC1,99.1% (inactive),91% (inactive),112% (inactive),55.1,240% (inactive),-4.52% (inactive),114% (inactive),1% (inactive),-6.83% (inactive),-0.17% (inactive),101% (inactive),,1.3% (inactive),-2.2% (inactive),-0.1 (inactive),2% (inactive),-34.4% (inactive),2.71% (inactive)
CCOC(=O)c1cc2c(cn1)[nH]c1ccccc12,98.4% (inactive),103% (inactive),105% (inactive),59.3,102% (inactive),-7.79% (inactive),96.2% (inactive),3% (inactive),-6.1% (inactive),-1.17% (inactive),98.5% (inactive),2.3% (inactive),0.5% (inactive),-1.3% (inactive),-0.39 (inactive),-6% (inactive),-1.65% (inactive),-5.72% (inactive)
COc1ccc2c(c1)CC1(CN2C)C(=O)NC(=O)N(CCc2ccccc2)C1=O (configuration not stated),101% (inactive),96.6% (inactive),88.1% (inactive),65.8,263% (inactive),-3.57% (inactive),,-3% (inactive),-4.29% (inactive),1.95% (inactive),104% (inactive),3.8% (inactive),1.1% (inactive),-1.5% (inactive),-0.07 (inactive),27% (inactive),27.6% (inactive),-3.63% (inactive)
CC(Cc1ccccc1)NCC(=O)Nc1cc(N(C)C)nc2ccccc12 (configuration not stated),101% (inactive),93.9% (inactive),105% (inactive),52.9,191% (inactive),-40.4% (inactive),93.7% (inactive),5% (inactive),-8.4% (inactive),-1.24% (inactive),99.3% (inactive),11.6% (inactive),6.4% (inactive),0.6% (inactive),-0.31 (inactive),8% (inactive),-18% (inactive),
[N-]=[N+]=NC1C[C@H](n2ccc(=O)[nH]c2=O)O[C@@H]1CO (some centres not stated),101% (inactive),106% (inactive),101% (inactive),56.5,185% (inactive),9.09% (inactive),97.1% (inactive),-2% (inactive),42% (inactive),-3.04% (inactive),97.7% (inactive),0.8% (inactive),-1.5% (inactive),-5.9% (inactive),0.03 (inactive),6% (inactive),-21.2% (inactive),
S=C1NCCN1,99.1% (inactive),97.9% (inactive),102% (inactive),65.7,186% (inactive),6.29% (inactive),98.2% (inactive),3% (inactive),24.8% (inactive),-0.28% (inactive),98% (inactive),,,,0.63 (active),14% (inactive),-0.2% (inactive),
CN1C(=O)CN=C(c2ccc(Cl)cc2)c2cc(Cl)ccc21,99% (inactive),95.4% (inactive),103% (inactive),62.8,174% (inactive),9.92% (inactive),,-1% (inactive),-0.45% (inactive),4.65% (inactive),96.8% (inactive),3.6% (inactive),0.8% (inactive),-3.5% (inactive),0.27 (inactive),7% (inactive),1.22% (inactive),-17.9% (inactive)
CCn1c(O)c(C(=O)CC2NCCc3ccccc32)c(=O)n(CC)c1=S (configuration not stated),95.2% (inactive),97.7% (inactive),132% (inactive),55.8,186% (inactive),-7.25% (inactive),113% (inactive),1% (inactive),5.21% (inactive),1.26% (inactive),102% (inactive),2.4% (inactive),1.1% (inactive),-11.5% (inactive),-0.03 (inactive),-11% (inactive),-15.2% (inactive),20.4% (inactive)
